Inconclusive results are not listed. The source made the active and inactive calls. The call rests on the fitted dose curve; in most records, active means well fitted inhibition curve with a large enough effect; inconclusive means small, poorly fitted or top-dose-only effect; inactive means no such curve, though single readings can be large or run the other way.
Experiment: InCell qHTS Assay for Inhibitors of the mTORC1 Signaling Pathway in MEF (Tsc2-/-, p53-/-) Cells: Hit Validation;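 further: phospho-S6 Ser235/236 signal normalized to propidium iodide cell count per well; nearly all actives have a fitted effect of over 75% in size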
Details: phospho-rpS6 immunofluorescence, 24 h; activity change, negative = inhibition: at 38.3 µM (top of the series)
For `CCC(=O)C1=C(c2ccc(Cl)cc2)N(C(=O)CC)n2c(C)nnc2S1`, the Potency was 2.61 µM (active).
`COc1ccc(C(=O)Nc2ccc3c(c2)N(C)C(=O)c2ccccc2S3)cc1OC` gave an activity change, negative = inhibition of -100%.
In the case of `CC(C)Cc1ccc(S(=O)(=O)N2CCC(c3ccncc3)CC2)cc1`, the activity change, negative = inhibition is reported as -100%.
Compound `O=C(CCCn1c(=O)c2ccccc2n(Cc2cccc(Cl)c2)c1=O)NCCc1ccc(Cl)cc1` has an activity change, negative = inhibition of -100%.
Compound `C#CCN1C(=O)C(O)(CC(=O)c2ccc(OC)c(OC)c2)c2cc(Br)ccc21` (configuration not stated) has an activity change, negative = inhibition of -100%.
In the case of `CCOc1cc(C(=O)Nc2ccc(-c3cn4cccnc4n3)cc2)cc(OCC)c1OCC`, the activity change, negative = inhibition is reported as -100%.
In the case of `CC1=C(C(=O)Nc2ccc(C)cc2C)C(c2cc(Br)ccc2F)n2ncc(C(=O)Nc3ccc(C)cc3)c2N1` (configuration not stated), the Potency is reported as 14.7 µM (active).
For `CCOc1ccccc1NS(=O)(=O)c1ccc(-c2cnc(C3CC3)o2)cc1`, the activity change, negative = inhibition was -100%.
`O=c1c(-c2cc(-c3ccc(F)cc3)nc3c2COc2ccc(Cl)cc2-3)coc2ccc(F)cc12` showed an activity change, negative = inhibition of -100%.
`Cc1ccc(NC(=O)CCNS(=O)(=O)c2cccc3nonc23)cc1Cl` showed an activity change, negative = inhibition of -100%.
Compound `CC(C)Oc1cccc(C2CC(=O)Nc3cc4c(cc32)OCO4)c1` (configuration not stated) has an activity change, negative = inhibition of -9.58%.
In the case of `CC1=Nc2cc(C(=O)NC3CCCCC3)ccc2Sc2ccc(Cl)cc21`, the activity change, negative = inhibition is reported as -100%.
With `Cc1ccc(CS(=O)(=O)c2ncc(Cl)c(C(=O)Nc3nnc(C(C)C)s3)n2)cc1` the Potency was 6.56 µM (active).
`Cc1ccc(NC(=O)CSc2ccc(-c3ccccn3)nn2)cc1F` gave an activity change, negative = inhibition of -100%.
`CSc1ccc(CCNC(=O)C(C)n2nc(C)c3sc4ccccc4c3c2=O)cc1` (configuration not stated) gave an activity change, negative = inhibition of -100%.
In the case of `Cc1nn(CC(=O)NCc2ccccc2Cl)c(=O)c2cccn12`, the activity change, negative = inhibition is reported as -100%.
With `Cc1nc2nncn2c(NCc2ccc(Cl)cc2)c1C` the activity change, negative = inhibition was -100%.
In the case of `CCOC(=O)N1CCN(Cc2nc3cc(NC(=O)CC(C)C)ccc3n2C(C)C)CC1`, the activity change, negative = inhibition is reported as -100%.
In the case of `COc1ccc(CCCc2nnc(SCC(=O)Nc3ccc(OC)cc3)o2)cc1`, the activity change, negative = inhibition is reported as -100%.
`COCCCNC(=O)c1ccc(CSc2nc3cccnc3n2Cc2ccc(OC)cc2)cc1` showed an activity change, negative = inhibition of -100%.
In the case of `CCOC(=O)N1CCN(Cc2nc3cc(NC(=O)c4ccc(F)cc4)ccc3n2C(C)C)CC1`, the activity change, negative = inhibition is reported as -100%.
In the case of `COc1ccc(-c2nc(C)c(CCNC(=O)c3ccccc3Br)s2)cc1OC`, the activity change, negative = inhibition is reported as -100%.
Work on `CC1CCCCN1c1nnc(NC(=O)Nc2ccccc2F)s1` (configuration not stated) yielded an activity change, negative = inhibition of -100%.
In the case of `CC1C(=O)N2CCCc3cc(S(=O)(=O)Nc4ccc(Br)cc4F)cc1c32` (configuration not stated), the Potency is reported as 14.7 µM (active).
With `CCCOCc1cc(CN2CCN(c3ccccc3OC)CC2)c(O)c2ncccc12` the Potency was 11.7 µM (active).
Work on `COc1ccc(N2CCN(C(=O)C3CCN(Cc4nc(-c5ccc(Cl)cc5)oc4C)CC3)CC2)cc1` yielded an activity change, negative = inhibition of -100%.
For `COc1cc(C(=O)Nc2ccc(NC(=O)c3ccc(C(C)(C)C)cc3)cc2)cc(OC)c1OC`, the activity change, negative = inhibition was -100%.
Compound `COc1ccccc1N1CCN(C(=O)c2cnc(N3CCCCC3)c3ccccc23)CC1` has an activity change, negative = inhibition of -100%.
`CC(C)(C)C1CCc2c(sc(NC(=O)C3c4ccccc4Oc4ccccc43)c2C(N)=O)C1` (configuration not stated) gave an activity change, negative = inhibition of -100%.
For `CCC1=Nc2cc(C(=O)NC3CCC(C)CC3)ccc2Sc2ccc(C)cc21` (configuration not stated), the activity change, negative = inhibition was -100%.
In the case of `CCC1CCc2nc3sc(C(=O)Nc4cccc(F)c4)c(N)c3cc2C1` (configuration not stated), the activity change, negative = inhibition is reported as -100%.
With `Cc1ccc(C)c(NC(=O)c2nc(S(=O)(=O)Cc3ccc(F)cc3)ncc2Cl)c1` the Potency was 3.29 µM (active).
With `CCOC(=O)N1CCN(Cc2nc3cc(NC(C)=O)ccc3n2C(C)C)CC1` the activity change, negative = inhibition was -100%.
Compound `COc1cccc(C(=O)Nc2ccc(-c3cc(C(F)(F)F)nn3-c3ccccc3)cc2)c1` has an activity change, negative = inhibition of -100%.
`Cc1nn(CCCC(=O)NCc2ccccc2)c(=O)c2c1sc1ccccc12` gave an activity change, negative = inhibition of -100%.
Work on `CCC(Sc1nncn2c1cc1oc(C)cc12)C(=O)Nc1ccc(F)cc1` (configuration not stated) yielded an activity change, negative = inhibition of -100%.
`CCc1ccc(NC(=O)C2CCCN(S(=O)(=O)c3cccc4cccnc34)C2)cc1` (configuration not stated) showed an activity change, negative = inhibition of -100%.

— PubChem BioAssay AID651791 (National Center for Advancing Translational Sciences (NCATS), 2012)
Potency means the concentration at half of the fitted maximal effect.
